Compounds with a hit are over-represented: about 7.6% of the library has one in this group of screens.
HEK293 cAMP cs – qHTS Assay for Agonists of the Thyroid Stimulating Hormone Receptor: Activators of Intracellular cAMP Concentrations in Parental HEK 293; parental HEK293 CNG cAMP sensor, membrane potential fluorescence; Potency, µM (highest dose often 57.1 µM), for inactives: at the top dose activation, usual class: activators; hit rate 2.5% among 73,000; further: % of control where 0% means no effect; nearly all actives have a fitted effect of over 55% in size
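Parental HEK 293 cells stably expressing a modified CNG channel (no TSHR) report cAMP rise as membrane depolarization. Membrane potential dye with 100 uM RO 20-1724 was loaded for 60 min at room temperature, then compound added for 30 min; fluorescence read at 590 nm.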
TSHR ag – qHTS Assay for Agonists of the Thyroid Stimulating Hormone Receptor. Thyrotropin receptor (Homo sapiens), P16473. HEK293-CNG-TSHR cells (CNG channel as cAMP sensor), membrane potential dye, cAMP. Potency, µM (highest dose often 57.1 µM), inactives show top-dose activation, hits mostly activators. hit rate 0.48% among 73,000. AID 926, 2007; active means well fitted activation curve with a large enough effect in the main read-out, with a control signal flat, not every such curve was filed as active; inconclusive means small, poorly fitted or top-dose-only effect, or a change in a side signal; inactive means no such curve, though single readings can be large or run the other way; % of control where 0% means no effect;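 further: the control signal comes from parental cells without the receptor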
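cAMP rise detected as CNG-channel membrane depolarization by fluorescent dye (emission 590 nm), 30 min after compound, following 60 min dye loading containing 100 uM RO 20-1724 at room temperature. Cells: TSHR/CNG HEK 293, with parental CNG HEK 293 as control.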
CRE Fsk mod – Cell signaling CRE-BLA (Fsk stim) | CHO CRE-bla reporter (cAMP response element driving beta-lactamase), forskolin EC10, beta-lactamase ratio | Potency, µM (titrated, usually from 38.2 µM), without a hit: top-dose activity change, negative = inhibition, usual class: activators | hit rate 2.5% among 71,000 | AID 662, 2007; active means well fitted activation curve with a large enough effect in the signal ratio, with a control signal flat, not every such curve was filed as active; inconclusive means small, poorly fitted or top-dose-only effect, or effect the other way, or a change in a side signal; the % refers to the signal ratio; further: % of control where 0% means no effect
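AC50 values, positive or negative, reflect shifts in EC10 NKH 477-induced CRE-bla reporter activity in CHO cells. Incubation lasted 3 h at 37 °C before CCF4 substrate (2 h, room temperature) and ratiometric 460/530 nm reading.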
Tau fil binding – qHTS Assay for Tau Filament Binding; Microtubule-associated protein tau (Homo sapiens), P10636; recombinant tau filaments, thioflavin S fluorescence, 15 h; filaments grown with octadecylsulfate alongside compound; hit rate 2% among 71,000; Potency, µM (series often up to 57.1 µM), without a hit: at the top dose activity change, negative = inhibition;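 further: on the % scale 0 is the no-effect control and ±100 the full control effect; actives lower thioflavin S fluorescence by blocking filaments or displacing dye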
Target sequence (P10636 whole entry, looked up): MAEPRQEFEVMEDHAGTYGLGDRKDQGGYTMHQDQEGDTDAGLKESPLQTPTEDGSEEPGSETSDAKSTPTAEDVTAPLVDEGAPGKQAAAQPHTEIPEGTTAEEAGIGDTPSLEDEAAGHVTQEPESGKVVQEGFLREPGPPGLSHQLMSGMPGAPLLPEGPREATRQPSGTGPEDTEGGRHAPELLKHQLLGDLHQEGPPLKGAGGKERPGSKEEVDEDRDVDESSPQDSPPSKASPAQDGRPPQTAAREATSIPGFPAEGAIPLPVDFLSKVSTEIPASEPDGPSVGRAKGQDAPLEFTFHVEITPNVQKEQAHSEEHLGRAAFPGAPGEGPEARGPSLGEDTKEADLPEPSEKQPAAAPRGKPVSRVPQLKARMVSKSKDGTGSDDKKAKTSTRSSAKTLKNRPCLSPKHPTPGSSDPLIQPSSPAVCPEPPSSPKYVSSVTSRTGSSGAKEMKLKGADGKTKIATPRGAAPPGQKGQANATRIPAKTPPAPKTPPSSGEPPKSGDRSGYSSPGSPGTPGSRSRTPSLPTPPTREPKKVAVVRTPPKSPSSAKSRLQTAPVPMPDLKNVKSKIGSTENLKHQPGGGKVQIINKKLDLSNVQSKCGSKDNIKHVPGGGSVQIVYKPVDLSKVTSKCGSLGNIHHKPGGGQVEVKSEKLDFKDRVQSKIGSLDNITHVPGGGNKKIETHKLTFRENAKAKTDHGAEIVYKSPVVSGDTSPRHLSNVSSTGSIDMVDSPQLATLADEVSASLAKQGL
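His-tagged recombinant human tau (exons 2, 3 and 10 included), 1 uM, was induced to fibrillize by 30 uM sodium octadecylsulfate with compound present. After 15 h at 37 C, thioflavine S fluorescence (ex 450, em 510 nm) was read.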
ERK AVP inh – qHTS Assay for Inhibitors of the ERK Signaling Pathway using a Homogeneous Screening Assay. Potency, µM (highest dose often 57.5 µM), inactives show at the highest dose activity, negative = inhibition, hits mostly inhibitors. hit rate 0.99% among 72,000. HEK293-V1b, vasopressin-stimulated pERK AlphaScreen; further: on the % scale 0 is the no-effect control and ±100 the full control effect; nearly all actives have a fitted effect of over 55% in size
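Overnight-seeded V1b-HEK293 cells in 1% FBS got compound, then vasopressin (25 nM final, 5 min, 37C), then lysis buffer. AlphaScreen detection of phospho-ERK; activity normalized to basal and full-stimulation controls.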
Active calls of the source: *; i = inactive; ? = inconclusive; nt = no result shown; ! = not active in a repeat; [ ] = dose if it differs, or a comment. Unless noted, the call rests on the fitted dose curve; in most records, active means well fitted curve in the direction sought with a large enough effect; inconclusive means small, poorly fitted or top-dose-only effect, or another doubt; inactive means no such curve, though single readings can be large; an effect the other way counts as inactive or inconclusive. Potency means the concentration at half of the fitted maximal effect.

SMILES	HEK293 cAMP cs	TSHR ag	CRE Fsk mod	Tau fil binding	ERK AVP inh
Cc1ccc2nc(NC(=O)CNS(=O)(=O)c3ccc(Br)s3)sc2c1	26%	2%	?	200%	-19%
O=c1c(-c2cccs2)nc2cnc(Oc3cccc(Cl)c3)nc2n1C[C@H]1CCCO1	?	?	?	-8%	28%
COc1ccccc1CN1CC[C@@]2(CCCN(C(=O)c3cc(C(F)(F)F)cc(C(F)(F)F)c3)C2)C1	?	?	-18%	-20%	-5%
Nc1ncnc2c1nc(Br)n2[C@H]1O[C@H]2COP(=O)(O)O[C@H]2[C@@H]1O	1%	8%	?	40µM*	5%
CCOC(=O)C1CCN(c2nc(-c3ccccc3)nc3c2oc2ccccc23)CC1	20%	nt	?	3%	5%
COc1ccc(-c2nnc3ccc(SC(C(C)=O)C(C)=O)nn23)cc1OC	-7%	1%[11.4 µM]	6.3µM*	-10%	17%
c1ccc(-c2nn3c(C4COc5ccccc5O4)nnc3s2)cc1 (stereo not given)	9%	20%	11%	2%	-21%
Cc1ccc2nc(-c3ccc(N)cc3)sc2c1S(=O)(=O)O	12%	7%	?	-5%	7%
CC(=O)OCC1OC(c2ccc(C(C)=O)cc2)C=CC1OC(C)=O (stereo not given)	2%[11.4 µM]	-2%[11.4 µM]	nt	nt	17%[11.5 µM]
C=CCn1c(SCC(=O)c2ccc(CNC(C)=O)o2)nc2scc(C3CC3)c2c1=O	15%	nt	7.9µM*	-18%	5%
O=C(CSc1nc(Nc2ccccc2)nc(N2CCOCC2)n1)N1CCc2ccccc21	22%	nt	4µM*	60%	-13%
CC(=O)N(O)[C@@H]1c2cc(C#N)ccc2OC(C)(C)[C@H]1O	-3%	4%	nt	nt	-4%
Cc1ccc2c(c1)c1ncnc(N3CCN(c4ccccc4)CC3)c1n2C	25µM*	?	?	18%	-20%
COc1ccccc1CNc1ncnc2ccc(-c3ccccc3C#N)cc12	?	?	?	i	25µM*
Cc1cccc(OCCCCCn2ccnc2)c1C	32µM*	?	?	2%	?
COc1ccc(Oc2ncc3nc(-c4ccc(Cl)cc4)c(=O)n(C)c3n2)cc1	0%	0%	4%	-2%	2%
COC(=O)[C@@H]1C[C@H]1[C@@H](NC(=O)c1ccccc1)c1ccccc1	25µM*	?	2%	-6%	-17%
COC(=O)c1ccc(CSc2ncnc3c2oc2ccccc23)o1	?	?	2.5µM*	16%	12%
CCNc1cc2n(c(=O)n1)CCc1cc(OC)c(OC)cc1-2	-1%	7%	10µM*	13%	-29%
O=C(c1ccc(F)cc1)c1cn[nH]c1-c1ccccc1O	-14%	-10%	7%	-5%	-13%
CCOC(=O)N1CCC(NC(=O)c2cc3c(-c4ccccc4F)nn(C)c3s2)CC1	0%	6%	15%	i	5µM*
Cc1ccc(OCCCC(=O)Nc2ccc(N3CCOCC3)cc2)c(C)c1	17%	12%	-1%	?	-18%
FC(F)(F)c1ccccc1-c1nccc(NCCN2CCOCC2)n1	18%	2%	?	-5%	-4%
Cc1ccc(C)c2nc(N3CCCC3)c(C#N)cc12	?	?	10µM*	18%	-2%
CC[C@H](C)[C@@H]1O[C@]2(CC[C@@H]1C)C[C@H]1C[C@H](CC=C(C)[C@@H](O[C@H]3C[C@H](OC)[C@H](O[C@H]4C[C@H](OC)[C@H](O)[C@H](C)O4)[C@H](C)O3)[C@@H](C)C=CC=C3CO[C@@H]4[C@@H](O)C(C)=C[C@H](C(=O)O1)[C@@]34O)O2	-10%	nt	?	-8%	-22%
SMILES	HEK293 cAMP cs	TSHR ag	CRE Fsk mod	Tau fil binding	ERK AVP inh
Cc1nc(C)c(-c2csc(Nc3cccnc3)n2)s1	2%	6%	10µM*	?	-11%
C=CCn1c(SC2CCOC2=O)nc2scc(C3CC3)c2c1=O (stereo not given)	-1%	26%	?	-20%	1%
FC(F)(F)c1cc(CN2CCC3(CCNCC3)CC2)cc(C(F)(F)F)c1	-5%	-6%	-6%	13µM*	-9%
COc1ccccc1C(c1nnnn1C(C)(C)C)N1CCCCCC1 (stereo not given)	28%	13%	-3%	-7%	18%
COc1cc2c(cc1OC)-c1cc(OCCN3CCOCC3)nc(=O)n1CC2	-10%	12%	7.9µM*	14%	?
O=C(OCC(=O)N1CCCCC1)c1cc2ccccc2cc1O	12%	1%	0%	15%	?
CCNc1ncc2nc(CCc3ccccc3)c(=O)n(Cc3cccc(OC)c3)c2n1	21%	28%	?	1%	10%
Cc1ccc2oc(-c3ccccc3)c(O)c(=O)c2c1	21%	16%	6%	32µM*	26%
CCn1cc(C(=O)Nc2cccc(NC(C)=O)c2)c2cc(OC)c(OC)cc2c1=O	-1%	0%	?	1%	-28%
CCC(=O)N1CCN(c2ccccc2NC(=O)COc2cccc(C)c2)CC1	20µM*	?	-6%	29%	-25%
O=C(NCc1ccccc1F)C1CCN(C(=O)NCc2ccccc2)CC1	0%	-4%	-2%	-1%	9%
COc1ccc(C(=O)c2cn[nH]c2-c2cc(Cl)ccc2O)cc1	-6%	-9%	?	-4%	40µM*
CCCSc1ncnc2c1oc1ccccc12	11%	5%	?	-8%	14%
COC(=O)C1=C(C)OC(N)=C(C#N)C1c1ccccc1 (stereo not given)	23%	3%	-6%	-13%	14%
CC1(O)C(=O)C=C2C=C3CCCN3C=C2C1=O (stereo not given)	0%[11.4 µM]	0%[11.4 µM]	nt	nt	20%[11.5 µM]
COC(=O)[C@@]1(Cc2ccccc2)[C@H]2c3cc(C(=O)N4CCCC4)n(Cc4nc5ccccc5[nH]4)c3C[C@H]2CN1C(=O)c1ccccc1	?	?	-27%	41%	-16%
COc1ccc(OC)c(NS(=O)(=O)Cc2ccccc2)c1	5%	2%	3%	16µM*	?
O=C1OC(=O)[C@@H]2[C@@H]1[C@@H]1CC[C@H]2O1	20%	0%	3.2µM*!	-6%	-14%
O=C(O)/C=C(/C(=O)O)[C@]12CCN3CC4=CCO[C@@H]5CC(=O)N[C@@H]1[C@H]5[C@H]4C[C@H]32	-1%[11.4 µM]	-1%[11.4 µM]	8%[7.6 µM]	3%[11.4 µM]	4%[11.5 µM]
COCCOC(=O)C1=C(C)NC(C)=C(C(=O)OC(C)C)[C@@H]1c1cccc([N+](=O)[O-])c1	-18%	5%	?	32µM*!	-15%
CCCCNC(=O)Nc1c(C(=O)OCC)[nH]c2ccccc12	10%	nt	10%	-2%	3%
CS(=O)(=O)Nc1cccc(-c2ccc3ncnc(NCc4cccs4)c3c2)c1	13%	17%	?	32%	16µM*
O=c1c(-c2ccc(F)cc2)nc2cnc(N3CCNCC3)nc2n1C1CC1	?	?	?	4%	15%
O=C(Nc1ccccc1)Nc1ccccn1	4%	-5%	?	-5%	-7%

Screening data (PubChem)
